SMILES strings stand for the structures. Values without a mark were called inactive. Records with an inconclusive call do not appear. The source made the active and inactive calls. Unless noted, calls follow the shape of the dose curve; as a rule, active = well fitted curve in the direction sought with a large enough effect in the repeat runs; inconclusive = weak or mixed curves; inactive = no such curve, though single readings can be large; an effect the other way counts as inactive or inconclusive.

This note sets out measurements from PubChem BioAssay (Tox21).

The nature of assay [1]: qHTS assay to identify small molecule antagonists of the estrogen related receptor (ERR) signaling pathway from Tox21 library - cell viability counter screen (AID 1224834). Also: nearly all actives have a fitted effect of over 30% in size. In outline:
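Viability readout (CellTiter-Fluor fluorescence, 30 min at 37 C) multiplexed with the ERR assay; cells treated 17.5 h at 37 C with compounds delivered in DMSO.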

Assay [2] has as its target Luciferin 4-monooxygenase (Photinus pyralis) (UniProt P08659). In words: qHTS assay to identify small molecule inhibitors of firefly luciferase (AID 1224835). Also: nearly all actives have a fitted effect of over 25% in size. In outline:
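Biochemical qHTS: compounds run as interplate titrations against purified firefly enzyme, with D-luciferin and ATP each at its KM concentration. Light output recorded by CCD imaging.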
A general note: In qHTS, concentration-response curves come from the screen itself.

Assay [3] is described as follows: qHTS assay to identify small molecule agonists of the constitutive androstane receptor (CAR) signaling pathway - cell viability counter screen (AID 1224836). Also: nearly all actives have a fitted effect of over 45% in size. In outline: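 HepG2-CYP2B6-hCAR, 2500 cells/well, 4 h pre-incubation; cpd 15 conc + PK11195 0.75 uM final; 23 h, 37 C/5% CO2; CellTiter-Fluor, fluorescence.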
Assay [4] is described as follows: qHTS assay to identify small molecule antagonists of the constitutive androstane receptor (CAR) signaling pathway - cell viability counter screen (AID 1224837). Also: nearly all actives have a fitted effect of over 45% in size. In short, it runs like this:
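Fluorescence from CellTiter-Fluor served as the viability signal. Human hepatoma HepG2 cells stably bearing hCAR and CYP2B6-2.2kb received compound plus CITCO (50 nM final) for 23 hr.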

The target of assay [5] is Nuclear receptor subfamily 1 group I member 3 (Homo sapiens) (UniProt Q14994). The assay is described as follows: qHTS assay to identify small molecule antagonists of the constitutive androstane receptor (CAR) signaling pathway (AID 1224838).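 Also: HepG2 cells stably expressing hCAR with CYP2B6 luciferase reporter stimulated by CITCO; nearly all actives have a fitted effect of over 40% in size.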 In short, it runs like this: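 Quantitative HTS in double-stable HepG2-CYP2B6-hCAR cells. After 4 h plating, cells get compound (15 concentrations) and CITCO at 50 nM final, incubate 24 h at 37 C, then ONE-Glo luminescence is read.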
Sequence of Nuclear receptor subfamily 1 group I member 3 (Homo sapiens) (Q14994 whole entry, looked up): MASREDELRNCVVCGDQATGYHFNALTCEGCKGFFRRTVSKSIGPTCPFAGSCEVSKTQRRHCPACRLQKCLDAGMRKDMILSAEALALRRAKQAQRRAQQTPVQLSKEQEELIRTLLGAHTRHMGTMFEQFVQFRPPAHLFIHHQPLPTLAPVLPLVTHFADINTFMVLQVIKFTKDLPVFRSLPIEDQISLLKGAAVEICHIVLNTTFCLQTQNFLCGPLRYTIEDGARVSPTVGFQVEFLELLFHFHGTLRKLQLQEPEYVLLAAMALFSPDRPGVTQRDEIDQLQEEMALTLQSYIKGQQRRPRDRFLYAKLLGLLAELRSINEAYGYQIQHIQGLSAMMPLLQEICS

The target is the same in assay [6]. In words: qHTS assay to identify small molecule agonists of the constitutive androstane receptor (CAR) signaling pathway (AID 1224839). Also: nearly all actives have a fitted effect of over 15% in size. Also: potency is read from the fitted curve at half-maximal effect.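 As to activation: HepG2 cells stably carrying human CAR and a CYP2B6 luciferase reporter.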 In short, it runs like this:
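HepG2-CYP2B6-hCAR cells, 2500/well, 4 h pre-incubation; compounds 15 conc.; PK11195 0.75 uM final; 24 h, 37 C/5% CO2; ONE-Glo luciferase read.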

A short description of assay [7]: qHTS assay to identify small molecule antagonists of the estrogen related receptor signaling pathway with the pleiotropic PPARgamma coactivator (PGC) from Tox21 10K library - cell viability counter screen (AID 1224840; active = well fitted cell-killing curve with a large enough effect in the repeat runs, not every such curve was filed as active; also: nearly all actives have a fitted effect of over 40% in size). In outline:
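Compounds in DMSO, alongside positive and negative controls, were pinned onto PGC/ERR cells (2,000 per well). Exposure lasted 17.5 hours at 37 C, followed by a 30-minute CellTiter-Fluor incubation and fluorescence reading.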

A short description of assay [8]: qHTS assay to identify small molecule antagonists of the estrogen related receptor signaling pathway with the pleiotropic PPARgamma coactivator (PGC) from Tox21 10K library (AID 1224841; call rule not given here; also: actives are mostly falling curves and most rising ones were filed inactive; nearly all actives have a fitted effect of over 50% in size). In outline: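 Compound exposure ran 18 hours at 37 C in PGC/ERR cells (2,000/well) that had first rested 6 hours in a 37 C/5% CO2 incubator. Luciferase activity was then detected with One-Glo after a 30-minute room-temperature step.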

Assay [9] is described as follows: qHTS assay to identify small molecule agonists of the estrogen related receptor signaling pathway with the pleiotropic PPARgamma coactivator (PGC) from Tox21 10K library (AID 1224842). Also: nearly all actives have a fitted effect of over 15% in size. In short, it runs like this: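 PGC/ERR reporter cell line, 2,000 cells per well, incubated 6 h at 37 C before 23 nL compound in DMSO was added. After 18 h at 37 C, One-Glo luminescence read following 30 min at room temperature.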

Assay [10] deals with Thyrotropin receptor (Homo sapiens) (UniProt P16473). The assay is described as follows: qHTS assay to identify small molecule agonists of the thyroid stimulating hormone receptor (TSHR) signaling pathway (AID 1224843; calls by dose curve; also: nearly all actives have a fitted effect of over 45% in size). In short, it runs like this:
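Steps: seed 800 TSHR-HEK293 cells per well; add test compound and hold 30 min at ambient temperature; dispense cAMP-d2 then anti-cAMP cryptate; incubate 1 h at ambient; measure fluorescence intensity.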

A short description of assay [11]: qHTS assay to identify small molecule agonists of the hypoxia (HIF-1) signaling pathway - cell viability counter screen (AID 1224844; calls by dose curve; also: nearly all actives have a fitted effect of over 50% in size). In short, it runs like this: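 Luminescent ATP content (CellTiter-Glo, 30 min, room temperature) served as the viability measure in HRE-bla ME-180 cells exposed to compounds for 17 hrs in low-serum medium (0.5% dialyzed FBS).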

Assay [12] can be described thus: qHTS assay to identify small molecule agonists of H2AX (AID 1224845; active = well fitted activation curve with a large enough effect in the signal ratio in the repeat runs, not every such curve was filed as active; the % refers to the signal ratio). In short, it runs like this:
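Wild-type CHO-K1 cells, plated overnight, exposed 3hr at 37C to 15 concentrations (0.76% DMSO final). Lysed, then HTRF anti-pH2AX (S139) cryptate and anti-H2AX-d2 antibodies, 24 hr room temperature; 665/620 nm emission read.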

A short description of assay [13]: qHTS assay to identify small molecule agonists of the hypoxia (HIF-1) signaling pathway (AID 1224846; active = well fitted activation curve with a large enough effect in the signal ratio in the repeat runs, not every such curve was filed as active; the % refers to the signal ratio). In outline:
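Measured by blue/green FRET after loading CCF4-AM: beta-lactamase expressed from a hypoxia response element in ME-180 cells. Test agents were delivered in DMSO and left 17 hrs; cells had been plated 5 hrs earlier in low-serum (0.5% dialyzed FBS) medium.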

Assay [14] is described as follows: qHTS assay to identify small molecule agonists of H2AX - cell viability counter screen (AID 1224847; calls by dose curve; also: top concentration of the series differs between compounds; nearly all actives have a fitted effect of over 30% in size). In outline: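 Cells plated first: CHO-K1, 1000 per well in 10% FBS medium, incubated overnight at 37C. Then 15-point compound titration added (final DMSO 0.76%) for 3 hr. Finally CellTiter-Glo added and luminescence read.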
The nature of assay [15]: qHTS assay to identify small molecule antagonists of the estrogen related receptor (ERR) signaling pathway from Tox21 library (AID 1224848). Also: nearly all actives have a fitted effect of over 50% in size. In short, it runs like this: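 Luminescent reporter read-out (ONE-Glo) from NTP's ERR cell line after 18 h treatment at 37 C with DMSO-dissolved Tox21 compounds; cells pre-plated 6 h beforehand at 2,000 per well.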
The nature of assay [16]: qHTS assay to identify small molecule agonists of the estrogen related receptor (ERR) signaling pathway from Tox21 library (AID 1224849; calls by dose curve; also: nearly all actives have a fitted effect of over 15% in size). To be noted: ERR reporter cell line, ONE-Glo luciferase, 18 h; at 92.4 µM (top of the series) unless noted. In short, it runs like this:
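We plated ERR reporter cells, waited 6 h, added compounds in DMSO by pin tool and incubated them 18 h at 37 C. ONE-Glo was then added and luminescence read after 30 min.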

Assay [17] in a line: qHTS RealTime-Glo MT Cell Viability Assay in HepG2 cells - 24 hour (AID 1224867). Also: nearly all actives have a fitted effect of over 50% in size. In short, it runs like this: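 HepG2 suspension premixed with RealTime-Glo reagents is plated at 600 cells per well and left 5 h at 37 C/5% CO2. Compounds in DMSO then go in, and bioluminescence reflecting viable cell number is recorded over 40 h.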
Assay [18] can be described thus: qHTS RealTime-Glo MT Cell Viability Assay in HEK293 cells - 32 hour (AID 1224868). In outline: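 Reads taken at 0, 8, 16, 24, 32 and 40 h from the same wells. HEK293 cells (600/well) carried RealTime-Glo reagents from seeding, with compound added after a 5 h settle at 37 C.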
Assay [19] in a line: A CellTox Green Cytotoxicity Assay to monitor cytotoxicity in HEK293 cells - 0 hour (AID 1224869). Also: nearly all actives have a fitted effect of over 50% in size. In outline:
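Each value comes from one timepoint of a single continuous run in which HEK293 cells with CellTox Green were exposed to compound for up to 40 h at 37 C, dye fluorescence rising with cell death.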

Assay [20] is described as follows: qHTS RealTime-Glo MT Cell Viability Assay in HepG2 cells - 40 hour (AID 1224870). Also: nearly all actives have a fitted effect of over 50% in size. In outline: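 HepG2 cells (600/well) mixed with RealTime-Glo MT reagent, settled 5 h at 37 C/5% CO2 before compound addition. Nonlytic NanoLuc luminescence from viable-cell prosubstrate reduction read repeatedly during 40 h treatment at 37 C.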
% is scaled to controls: 0 for no effect and ±100 for the full control effect.

Sequence of Luciferin 4-monooxygenase (Photinus pyralis) (P08659 whole entry, looked up): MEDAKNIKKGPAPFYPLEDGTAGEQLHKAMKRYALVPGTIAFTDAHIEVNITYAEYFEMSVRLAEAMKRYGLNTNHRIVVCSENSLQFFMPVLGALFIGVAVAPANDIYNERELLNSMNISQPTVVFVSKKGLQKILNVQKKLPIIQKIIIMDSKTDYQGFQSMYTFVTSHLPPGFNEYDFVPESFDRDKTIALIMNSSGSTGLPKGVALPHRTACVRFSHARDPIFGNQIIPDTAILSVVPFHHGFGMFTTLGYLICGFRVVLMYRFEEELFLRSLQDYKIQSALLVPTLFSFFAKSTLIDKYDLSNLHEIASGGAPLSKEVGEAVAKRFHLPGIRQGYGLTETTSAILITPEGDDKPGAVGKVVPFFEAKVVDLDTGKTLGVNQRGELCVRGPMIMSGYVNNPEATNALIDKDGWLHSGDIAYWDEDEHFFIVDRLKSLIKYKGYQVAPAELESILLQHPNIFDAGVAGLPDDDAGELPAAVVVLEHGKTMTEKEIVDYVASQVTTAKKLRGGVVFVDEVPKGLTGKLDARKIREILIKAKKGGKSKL
Sequence of Thyrotropin receptor (Homo sapiens) (P16473 whole entry, looked up): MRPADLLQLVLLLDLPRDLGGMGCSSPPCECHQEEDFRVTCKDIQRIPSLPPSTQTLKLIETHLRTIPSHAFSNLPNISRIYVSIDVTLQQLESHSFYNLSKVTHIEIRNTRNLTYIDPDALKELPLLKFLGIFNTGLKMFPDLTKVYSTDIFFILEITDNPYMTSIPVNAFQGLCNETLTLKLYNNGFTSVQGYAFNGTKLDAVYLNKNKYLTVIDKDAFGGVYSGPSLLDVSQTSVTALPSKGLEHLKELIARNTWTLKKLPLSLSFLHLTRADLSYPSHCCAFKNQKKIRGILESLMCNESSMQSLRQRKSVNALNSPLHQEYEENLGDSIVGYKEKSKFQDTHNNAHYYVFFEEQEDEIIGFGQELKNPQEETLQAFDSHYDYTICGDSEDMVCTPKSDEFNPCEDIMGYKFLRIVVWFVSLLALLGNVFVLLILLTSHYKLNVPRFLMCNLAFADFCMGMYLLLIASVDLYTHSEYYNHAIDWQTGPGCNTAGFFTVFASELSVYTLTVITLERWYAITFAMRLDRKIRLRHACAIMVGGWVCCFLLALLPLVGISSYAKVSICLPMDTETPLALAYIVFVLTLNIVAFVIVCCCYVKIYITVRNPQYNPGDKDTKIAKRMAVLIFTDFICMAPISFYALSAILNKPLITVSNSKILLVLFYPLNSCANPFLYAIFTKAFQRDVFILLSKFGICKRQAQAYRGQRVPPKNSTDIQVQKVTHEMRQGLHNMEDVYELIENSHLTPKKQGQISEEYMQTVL

As to `CC(=O)Nc1cc([As](=O)(O)O)ccc1O`, the Potency entry in assay [1], in [2], in assay [3], in [4], in assay [5] and in [6] was “inactive” each time. The Potency result in assay [7], in assay [8], in [10], in assay [11], in [12] and in assay [14] was “inactive” throughout. Moreover, the Potency entry in assay [15], in assay [17], in assay [18], in assay [19] and in assay [20] was “inactive” throughout. For the same compound, the outcome in [9] and in assay [13] was inactive. Further, the activity change, positive = activation in assay [16] was -16.7% [at 42.5 µM].

Consider `CC(Cl)(Cl)[N+](=O)[O-]`, for which the Potency entry in assay [1], in [2], in assay [3], in [4], in [5] and in assay [6] was “inactive” in each case. The Potency result in assay [7], in assay [8], in assay [10], in assay [11], in assay [12] and in assay [14] was “inactive” each time. Also, the Potency result in [17], in assay [18], in assay [19] and in assay [20] was “inactive” throughout. The call in [9] and in assay [13] was inactive. The activity change, positive = activation in assay [16] was 2.67%.

Turning to `CCOc1nc(C(Cl)(Cl)Cl)ns1`, the Potency result in assay [1], in [2], in assay [3], in [4], in assay [5] and in assay [6] was “inactive” in each case. The Potency result in assay [7], in [8], in [10], in assay [12], in assay [14] and in [17] was “inactive” in each case. Also, the Potency result in assay [18], in [19] and in [20] was “inactive” in each case. For the same compound, the result in [9] and in assay [13] was inactive. Besides, in assay [16], the activity change, positive = activation was -11.7%.

As to `CCCSP(=O)(OCC)Oc1ccc(Br)cc1Cl` (centres undefined), the Potency entry in [1], in assay [2], in [3], in [4], in assay [5] and in [7] was “inactive” throughout. For the same compound, the Potency result in assay [10], in [11], in assay [12], in [14], in assay [17] and in assay [18] was “inactive” in each case. The Potency entry in assay [19] and in assay [20] was “inactive” each time. In addition, in assay [6], the Potency is 13.3 µM (active). Also, the call in assay [13] was inactive.

Regarding `CC1(C)C(=O)NC(=O)NC1=O`, the Potency result in assay [1], in assay [2], in assay [3], in [4], in [5] and in [6] was “inactive” each time. For the same compound, the Potency result in assay [7], in assay [8], in [10], in assay [11], in assay [12] and in [14] was “inactive” each time. The Potency entry in assay [17], in assay [18], in assay [19] and in assay [20] was “inactive” each time. Also, the result in assay [9] and in assay [13] was inactive. In addition, the activity change, positive = activation in assay [16] is -0.272%.

On to `COc1cc(OC)nc(Sc2cccc(Cl)c2C(=O)O)n1`, for which the Potency result in assay [1], in assay [2], in assay [3], in [4], in [5] and in assay [6] was “inactive” each time. The Potency entry in assay [7], in [8], in assay [10], in assay [11], in assay [12] and in assay [14] was “inactive” each time. Moreover, the Potency result in assay [15], in assay [17], in assay [19] and in [20] was “inactive” each time. The compound was called inactive in [9] and in assay [13]. Besides, in assay [16], the activity change, positive = activation is 0.33%.

Regarding `CC1(C)COP(Oc2ccccc2)OC1`, the Potency result in [1], in [2], in assay [3], in [4], in [5] and in [6] was “inactive” in each case. For the same compound, the Potency result in assay [7], in assay [8], in [10], in [11], in assay [12] and in assay [14] was “inactive” throughout. The Potency result in [17], in [18] and in [20] was “inactive” in each case. The compound was called inactive in [9] and in [13]. Also, in assay [16], the activity change, positive = activation is 6.55%.
